Test results taken from PubChem BioAssay (NCATS).
Results filed as inconclusive are left out. Active and inactive are the calls of the source. The call rests on the fitted dose curve; in most records, active means well fitted inhibition curve with a large enough effect; inconclusive means small, poorly fitted or top-dose-only effect; inactive means flat fitted curve, though single readings scatter.

Legend:
Test in all cases: qHTS profiling for inhibitors of Plasmodium falciparum proliferation (AID 504749); further: nearly all actives have a fitted effect of over 60% in size
Details in all cases: P. falciparum in erythrocytes, SYBR Green DNA, 72 h; series mostly up to 28.7 µM
CP329 = tested on: CP329
Summary of the method: (§1)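 Readout was DNA-dye fluorescence from lysed cultures, ex 485/em 535 nm. Parasitized red cells had grown 72 h with compound; data scaled between 0.29 uM artemisinin and DMSO wells and corrected using vehicle-only plates.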

CP335 = tested on: CP335
Summary of the method: as §1

DFO2036 = tested on: DFO2036
Summary of the method: as §1

DIV14 = tested on: DIV14
Summary of the method: as §1

DIV17 = tested on: DIV17
Summary of the method: as §1

DIV30 = tested on: DIV30
Summary of the method: as §1

Dd2 = tested on: Dd2
Summary of the method: as §1

ECU = tested on: ECU
Summary of the method: as §1

FAB9 = tested on: FAB9
Summary of the method: as §1

GB4 = tested on: GB4
Summary of the method: as §1

HB3 = tested on: HB3
Summary of the method: as §1

ICS = tested on: ICS
Summary of the method: as §1

JCK = tested on: JCK
Summary of the method: as §1

N140 = tested on: N140
Summary of the method: as §1

P93_24 = tested on: P93_24
Summary of the method: as §1

P94_40 = tested on: P94_40
Summary of the method: as §1

PAD = tested on: PAD
Summary of the method: as §1

PC15 = tested on: PC15
Summary of the method: as §1

PC26 = tested on: PC26
Summary of the method: as §1

PC49 = tested on: PC49
Summary of the method: as §1

Measured: Potency

O=C(CCl)c1ccc(Oc2ccc(C(=O)CCl)cc2)cc1
inactive: CP329 | CP335 | DFO2036 | DIV14 | DIV17 | DIV30 | Dd2 | ECU | FAB9 | GB4 | HB3 | ICS | JCK | N140 | P93_24 | P94_40 | PAD | PC15 | PC26 | PC49

N#CC1(N2CCCCC2)CCCCC1
inactive: CP329 | CP335 | DFO2036 | DIV14 | DIV17 | DIV30 | Dd2 | ECU | FAB9 | GB4 | HB3 | ICS | JCK | N140 | P93_24 | P94_40 | PAD | PC15 | PC26 | PC49

Clc1ccc(C2(Cn3cncn3)OCCO2)c(Cl)c1
inactive: CP329 | CP335 | DFO2036 | DIV14 | DIV17 | DIV30 | Dd2 | ECU | FAB9 | GB4 | HB3 | ICS | JCK | N140 | P93_24 | P94_40 | PAD | PC15 | PC26 | PC49

Cn1sc(Cl)cc1=O
inactive: CP329 | CP335 | DFO2036 | DIV14 | DIV17 | DIV30 | Dd2 | ECU | FAB9 | GB4 | HB3 | ICS | JCK | N140 | P93_24 | P94_40 | PAD | PC15 | PC26 | PC49

NCC(O)c1cccc(O)c1 (stereo not given)
inactive: CP329 | CP335 | DFO2036 | DIV14 | DIV17 | DIV30 | Dd2 | ECU | FAB9 | GB4 | HB3 | ICS | JCK | N140 | P93_24 | P94_40 | PAD | PC15 | PC26 | PC49

O=C(NCNC(=O)NC1C(=O)NC(=O)N1CO)NC1C(=O)NC(=O)N1CO (stereo not given)
inactive: CP329 | CP335 | DFO2036 | DIV14 | DIV17 | DIV30 | Dd2 | ECU | FAB9 | GB4 | HB3 | ICS | JCK | N140 | P93_24 | P94_40 | PAD | PC15 | PC26 | PC49

CCC(C)(S(=O)(=O)CC)S(=O)(=O)CC
inactive: CP329 | CP335 | DFO2036 | DIV14 | DIV17 | DIV30 | Dd2 | ECU | FAB9 | GB4 | HB3 | ICS | JCK | N140 | P93_24 | P94_40 | PAD | PC15 | PC26 | PC49

O=c1[nH]c(=O)n(Cl)c(=O)n1Cl
inactive: CP329 | CP335 | DFO2036 | DIV14 | DIV17 | DIV30 | Dd2 | ECU | FAB9 | GB4 | HB3 | ICS | JCK | N140 | P93_24 | P94_40 | PAD | PC15 | PC26 | PC49

C[C@H]1CC[C@@H]2[C@@H](C)[C@H]3[C@H](C[C@H]4[C@@H]5CC=C6CC(O[C@@H]7O[C@H](CO)[C@H](O)[C@H](O[C@@H]8O[C@H](CO)[C@@H](O)[C@H](O)[C@H]8O)[C@H]7O[C@H]7O[C@@H](C)[C@H](O)[C@@H](O)[C@H]7O)CC[C@]6(C)[C@H]5CC[C@]34C)N2C1 (stereo not given in full)
inactive: CP329 | CP335 | DFO2036 | DIV14 | DIV17 | DIV30 | Dd2 | ECU | FAB9 | GB4 | HB3 | ICS | JCK | N140 | P93_24 | P94_40 | PAD | PC15 | PC26 | PC49

O=C(OCCN1CCCCC1)C(O)(c1ccccc1)c1ccccc1
inactive: CP329 | CP335 | DFO2036 | DIV14 | DIV17 | DIV30 | Dd2 | ECU | FAB9 | GB4 | HB3 | ICS | JCK | N140 | P93_24 | P94_40 | PAD | PC15 | PC26 | PC49

O=C1CN(O)C(c2ccccc2)=c2cc(Cl)ccc2=N1
inactive: CP329 | CP335 | DFO2036 | DIV14 | DIV17 | DIV30 | Dd2 | ECU | FAB9 | GB4 | HB3 | ICS | JCK | N140 | P93_24 | P94_40 | PAD | PC15 | PC26 | PC49

S=C(S)N1CCNCC1
inactive: CP329 | CP335 | DFO2036 | DIV14 | DIV17 | DIV30 | Dd2 | ECU | FAB9 | GB4 | HB3 | ICS | JCK | N140 | P93_24 | P94_40 | PAD | PC15 | PC26 | PC49

CN1c2ccccc2C(NCCCCCCC(=O)O)c2ccc(Cl)cc2S1(=O)=O (stereo not given)
inactive: CP329 | CP335 | DFO2036 | DIV14 | DIV17 | DIV30 | Dd2 | ECU | FAB9 | GB4 | HB3 | ICS | JCK | N140 | P93_24 | P94_40 | PAD | PC15 | PC26 | PC49

CNC(=O)OCC[N+](C)(C)C
inactive: CP329 | CP335 | DFO2036 | DIV14 | DIV17 | DIV30 | Dd2 | ECU | FAB9 | GB4 | HB3 | ICS | JCK | N140 | P93_24 | P94_40 | PAD | PC15 | PC26 | PC49

ClCC1CO1 (stereo not given)
inactive: CP329 | CP335 | DFO2036 | DIV14 | DIV17 | DIV30 | Dd2 | ECU | FAB9 | GB4 | HB3 | ICS | JCK | N140 | P93_24 | P94_40 | PAD | PC15 | PC26 | PC49

CCCC(C)(COC(N)=O)COC(=O)NC1CC1 (stereo not given)
inactive: CP329 | CP335 | DFO2036 | DIV14 | DIV17 | DIV30 | Dd2 | ECU | FAB9 | GB4 | HB3 | ICS | JCK | N140 | P93_24 | P94_40 | PAD | PC15 | PC26 | PC49

O=C(NC(=O)c1c(F)cccc1F)Nc1ccc(Cl)c(Oc2ncc(C(F)(F)F)cc2Cl)c1
inactive: CP329 | CP335 | DFO2036 | DIV14 | DIV17 | DIV30 | Dd2 | ECU | FAB9 | GB4 | HB3 | ICS | JCK | N140 | P93_24 | P94_40 | PAD | PC15 | PC26 | PC49

CC[N+](C)(CC)CCOC(=O)C(O)(c1ccccc1)c1ccccc1
inactive: CP329 | CP335 | DFO2036 | DIV14 | DIV17 | DIV30 | Dd2 | ECU | FAB9 | GB4 | HB3 | ICS | JCK | N140 | P93_24 | P94_40 | PAD | PC15 | PC26 | PC49

[O]=[Cd]
inactive: CP329 | CP335 | DFO2036 | DIV14 | DIV17 | DIV30 | Dd2 | ECU | FAB9 | GB4 | HB3 | ICS | JCK | N140 | P93_24 | P94_40 | PAD | PC15 | PC26 | PC49

C[C@]12CCC(=O)C[C@@H]1CC[C@@H]1[C@@H]2CC[C@]2(C)[C@@H](O)CC[C@@H]12
inactive: CP329 | CP335 | DFO2036 | DIV14 | DIV17 | DIV30 | Dd2 | ECU | FAB9 | GB4 | HB3 | ICS | JCK | N140 | P93_24 | P94_40 | PAD | PC15 | PC26 | PC49

CCOC(=O)c1ccccc1C(=O)OCC
inactive: CP329 | CP335 | DFO2036 | DIV14 | DIV17 | DIV30 | Dd2 | ECU | FAB9 | GB4 | HB3 | ICS | JCK | N140 | P93_24 | P94_40 | PAD | PC15 | PC26 | PC49

O=C(O)C(Cl)(Cl)Cl
inactive: CP329 | CP335 | DFO2036 | DIV14 | DIV17 | DIV30 | Dd2 | ECU | FAB9 | GB4 | HB3 | ICS | JCK | N140 | P93_24 | P94_40 | PAD | PC15 | PC26 | PC49

CC(=O)OC1CN2CCC1CC2 (stereo not given)
inactive: CP329 | CP335 | DFO2036 | DIV14 | DIV17 | DIV30 | Dd2 | ECU | FAB9 | GB4 | HB3 | ICS | JCK | N140 | P93_24 | P94_40 | PAD | PC15 | PC26 | PC49

C=CCN(C1=NCCN1)c1c(Cl)cccc1Cl
inactive: CP329 | CP335 | DFO2036 | DIV14 | DIV17 | DIV30 | Dd2 | ECU | FAB9 | GB4 | HB3 | ICS | JCK | N140 | P93_24 | P94_40 | PAD | PC15 | PC26 | PC49

CCCC(C)C1(CC)C(=O)NC(=O)NC1=O (stereo not given)
inactive: CP329 | CP335 | DFO2036 | DIV14 | DIV17 | DIV30 | Dd2 | ECU | FAB9 | GB4 | HB3 | ICS | JCK | N140 | P93_24 | P94_40 | PAD | PC15 | PC26 | PC49

CNC(C)C(O)c1ccc(O)cc1 (stereo not given)
inactive: CP329 | CP335 | DFO2036 | DIV14 | DIV17 | DIV30 | Dd2 | ECU | FAB9 | GB4 | HB3 | ICS | JCK | N140 | P93_24 | P94_40 | PAD | PC15 | PC26 | PC49
